Measured values from ChEMBL document CHEMBL4888484, “Replenishing the malaria drug discovery pipeline: Screening and hit evaluation of the MMV Hit Generation Library 1 (HGL1) against asexual blood stage Plasmodium falciparum ,using a nano luciferase reporter read-out” (2022).
Hit rate of the full screen: of about 150,000 compounds, about 540 (0.36%) showed an effect of 50% or more. The sample as a whole holds a higher share of strong results than the screen did.

These compounds were tested on Plasmodium falciparum (assay: Primary screen in NF54 nanoGlo assay, in single point, at 2uM, 72h; a lower Z score goes with more inhibition). Conditions: timepoint 72 hour.
Assay type: functional, Erythrocyte
In the case of `COc1ccccc1C(=O)NC1=NN2C(=NC(c3ccc(Cl)cc3)=C[C@H]2c2ccccc2)N1`, the “% Inhibition” value is reported as -8% and the Z score is reported as 0.83. For `CN(C)c1ccc(C(=O)Nc2ccccc2-c2cn3c(n2)CCCC3)nn1`, the “% Inhibition” value was -10% and the Z score was 1.93. `Cc1nc(N2CCCC2)nc(C)c1NC(=O)c1cccc(F)c1` was tested, and the “% Inhibition” value was -5% and the Z score was 0.84. For `CN(CC(F)(F)F)C(=O)CNc1ncccn1`, the “% Inhibition” value was 3% and the Z score was -0.38. In the case of `CC(C)CC[C@@]1(C2CC2)NC(=O)N(Cc2ccc(C#N)cn2)C1=O`, the “% Inhibition” value is reported as -14% and the Z score is reported as 2.83. In the case of `O=C1N(CC2CCCCC2)CCC[C@@]1(O)CN1CCOCC1`, the “% Inhibition” value is reported as -7% and the Z score is reported as 1.35. For `CC(C)(C)OC(=O)N[C@@H]1CCCN(Cc2nc(-c3ccco3)no2)C1`, the “% Inhibition” value was -11% and the Z score was 1.1. `Cc1cccc2ncnc(N(C)[C@@H](C)Cc3ccc(O)cc3)c12` was tested, and the “% Inhibition” value was 77% and the Z score was -16.2. In the case of `COC(=O)C1CN(C(=O)CCc2cnn(C)c2)CC1c1ccccc1` (stereo not given), the “% Inhibition” value is reported as -13% and the Z score is reported as 2.28. For `O=C(Nc1cccc2c1CCCC2)c1cccc(S(=O)(=O)N2CCCCC2)c1`, the “% Inhibition” value was -16% and the Z score was 1.73. For `Nc1nc(N2CCN(Cc3ccc(F)cc3)CC2)cc([C@H]2C[C@@H](N)C2)n1`, the “% Inhibition” value was 16% and the Z score was -2.35. With `Cc1noc(C)c1C(=O)N1CCC[C@H](Oc2ncc(Cl)cn2)C1` the “% Inhibition” value was -3% and the Z score was 0.45. With `Cn1nc(-c2nc(-c3ccc(F)cc3)no2)c2c1CCN(C(=O)c1cccc(Cl)c1)C2` the “% Inhibition” value was 66% and the Z score was -7.55. In the case of `O=C(NCCN1CCOCC1)c1c[nH]c2ccc(Cl)cc2c1=O`, the “% Inhibition” value is reported as 1% and the Z score is reported as -0.13. For `N#CC(c1nc2ccccc2s1)c1nc2ccccc2s1`, the “% Inhibition” value was 60% and the Z score was 0.46. In the case of `Cc1nnc(NCc2ccc(-c3cccc(Cl)c3Cl)o2)n1C`, the “% Inhibition” value is reported as -8% and the Z score is reported as 0.79. `CCc1ncnc(N2CC[C@H](Cc3nnn[nH]3)C2)c1F` was tested, and the “% Inhibition” value was -13% and the Z score was 1.77. `CN1C(=O)c2ccccc2O[C@H]2CN(Cc3cc(-c4ccccc4)no3)C[C@H]21` was tested, and the “% Inhibition” value was 4% and the Z score was -0.65. With `C[C@H]1CCN(Cc2ccncc2)CCN1Cc1ccccc1` the “% Inhibition” value was -16% and the Z score was 3.16. With `O=c1[nH]c2ccsc2c(=O)n1CCc1ccccc1` the “% Inhibition” value was 33% and the Z score was -4.74. `c1c[nH]c(-c2nc(C3CCOCC3)n[nH]2)c1` was tested, and the “% Inhibition” value was -6% and the Z score was 1.12. `Cc1cc(C(=O)Nc2nc(C)cs2)on1` was tested, and the “% Inhibition” value was -13% and the Z score was 2.13. For `Cc1nc(N2CCCC2C(=O)N2CCC(C(O)Cc3ccccc3)CC2)nc2ccccc12` (stereo not given), the “% Inhibition” value was -15% and the Z score was 1.71. In the case of `NC(=O)c1ccccc1NC(=O)C1CCN(c2cc(N3CCCC3)ncn2)CC1`, the “% Inhibition” value is reported as 7% and the Z score is reported as -1.36. For `O=C1Nc2ccc(F)cc2C12CCNC2c1ccc2c(c1)OCCO2` (stereo not given), the “% Inhibition” value was 31% and the Z score was -3.54. `CC(C)n1ncc2c1CC(NC(=O)CCC1CCCO1)CC2` (stereo not given) was tested, and the “% Inhibition” value was -3% and the Z score was 0.62. `Cc1cc(N(C)C(=O)c2nccn3ccnc23)ccc1Br` was tested, and the “% Inhibition” value was 26% and the Z score was -3.49. `CC(C)(C)n1cnc(C(=O)N2CCCC23CCCCC3)n1` was tested, and the “% Inhibition” value was 0% and the Z score was -0.06. `O=C(Nc1ccc(Cc2ccc(NC(=O)c3ccc(Br)cc3)c(O)c2)cc1O)c1ccc(Br)cc1` was tested, and the “% Inhibition” value was 60% and the Z score was -1. For `Cc1nc(O)nc(O)c1CN1CCOCC1`, the “% Inhibition” value was -10% and the Z score was 1.65. With `CN1CCO[C@@H](CNc2ncnc3c2cnn3-c2ccccc2F)C1` the “% Inhibition” value was -1% and the Z score was 0.08. In the case of `CCCc1cc(-c2nc(-c3ccc(-n4nc(C)cc4N)cc3)no2)n(C)n1`, the “% Inhibition” value is reported as 71% and the Z score is reported as -14.18. For `COc1ccc(C)c2sc(N(Cc3cccnc3)C(=O)c3ccn(C)n3)nc12`, the “% Inhibition” value was -12% and the Z score was 2. In the case of `c1ccc(C2=NN(c3ccc(-c4cc(-c5ccccc5)[n+](-c5ccccc5)c(-c5ccccc5)c4)cc3)[C@H](c3ccccc3)C2)cc1`, the “% Inhibition” value is reported as 91% and the Z score is reported as -14.02. `CCOc1cccc2[nH]cc(CC(=O)N[C@H](c3nccn3C)C3CC3)c12` was tested, and the “% Inhibition” value was 7% and the Z score was -0.9. With `COc1ccc(C2CN(Cc3ccccn3)CC2CN(Cc2ccc(F)cc2)C(C)=O)cc1` (stereo not given) the “% Inhibition” value was 15% and the Z score was -1.72. For `COc1ccnc(-c2ccc(F)c3cccnc23)c1`, the “% Inhibition” value was -4% and the Z score was 0.58. `CC(NC(=O)NC(C)c1ccc(-c2cccnc2)cc1)c1ccncc1` (stereo not given) was tested, and the “% Inhibition” value was 7% and the Z score was -1.01. With `COc1ccc(C)c2sc(N(CCCN(C)C)C(=O)c3ccnn3C)nc12` the “% Inhibition” value was -7% and the Z score was 1.27. With `CN(C)S(=O)(=O)N1CCC2(CCC(=O)N(CCc3ccccn3)C2)CC1` the “% Inhibition” value was -12% and the Z score was 1.7.
